Source: PubChem BioAssay (The Scripps Research Institute Molecular Screening Center)
SRC2 TRFRET art: TR-FRET signal artefacts, primary screen, artefact control for PPARgamma SRC-2 agonist project, biochemical | TR-FRET artefact counter-screen; hits give high values | TR-FRET ratio at 8 µM | actives 0.4% (n = 200,000) | AID 1049, 2008
PPARg SRC-1 ag: PPARgamma agonists recruiting SRC-1 coactivator, primary screen, biochemical | actives 0.41% (n = 200,000) | Peroxisome proliferator-activated receptor gamma (Homo sapiens), P37231 | activation, % at 8 µM | PPARgamma-SRC-1 coactivator recruitment biochemical assay; in the data active = activation above about 19%;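 note: 0% = DMSO and 100% = reference agonist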
Target sequence (P37231 whole entry, looked up): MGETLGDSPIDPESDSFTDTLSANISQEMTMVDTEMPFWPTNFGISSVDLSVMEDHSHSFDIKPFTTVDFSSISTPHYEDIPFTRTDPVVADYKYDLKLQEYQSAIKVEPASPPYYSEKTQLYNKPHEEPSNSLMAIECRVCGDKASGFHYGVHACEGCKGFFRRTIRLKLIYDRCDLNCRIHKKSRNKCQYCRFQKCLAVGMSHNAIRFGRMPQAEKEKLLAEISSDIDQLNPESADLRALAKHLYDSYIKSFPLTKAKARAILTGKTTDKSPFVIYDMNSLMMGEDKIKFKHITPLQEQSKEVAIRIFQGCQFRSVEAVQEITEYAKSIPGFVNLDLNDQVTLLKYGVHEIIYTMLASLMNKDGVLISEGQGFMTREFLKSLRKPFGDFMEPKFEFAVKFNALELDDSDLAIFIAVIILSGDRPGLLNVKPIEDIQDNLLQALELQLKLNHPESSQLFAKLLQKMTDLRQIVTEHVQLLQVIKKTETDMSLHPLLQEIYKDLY
PPARg SRC3 recr: PPARgamma agonists recruiting SRC-3 coactivator, primary screen, biochemical; biochemical PPARgamma/SRC-3 coactivator recruitment assay; activation, % at 8 µM; actives 0.26% (n = 200,000); in the data active = activation above about 23%;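 note: 0% = DMSO and 100% = reference agonist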
PPARg SRC-2 ag: agonists of PPARg-SRC-2 recruitment, primary screen, biochemical, HTS; Peroxisome proliferator-activated receptor gamma (Homo sapiens), P37231; PPARgamma LBD-SRC-2 recruitment; activation, % at 8 µM; actives 0.34% (n = 200,000); in the data active = activation above about 22%;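 note: 0% = vehicle and 100% = reference agonist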
SRC1 TRFRET art: TR-FRET detection interference compounds, primary screen, artefact control for PPARgamma SRC-1 recruitment agonists, biochemical, TR-FRET emission ratio; TR-FRET detection artefact counter-screen; hits give high values; TR-FRET ratio at 8 µM; actives 0.34% (n = 99,000); in the data active = TR-FRET ratio above about 2300
SRC3 TRFRET art: TR-FRET detection interference compounds, artefact control for PPARgamma SRC-3 recruitment agonists, biochemical, TR-FRET ratio | TR-FRET artefact counter-screen, PPARgamma/SRC-3 format; hits give high values | TR-FRET ratio at 8 µM | actives 0.39% (n = 99,000) | AID 1048, 2008
An asterisk follows results filed as active; . = no result shown. In the library only some 0.9% were active in any assay of this set; here they are far more common. Cut-off read from the data, not from the text of the source, unless noted: active = TR-FRET ratio above about 2000; inactive = the rest.

SMILES	SRC2 TRFRET art	PPARg SRC-1 ag	PPARg SRC3 recr	PPARg SRC-2 ag	SRC1 TRFRET art	SRC3 TRFRET art
COc1cccc(CSc2nc3cc4c(cc3cc2C)OCCO4)c1	1704	9	7	11	2000	2784*
CCC(C)NC(=O)Cn1c(=O)n(CCCC(=O)NCc2ccccc2Cl)c(=O)c2ccccc21 (configuration not stated)	1629	-2	5	22*	.	.
Cc1nc(SCC(=O)c2ccc(Cl)s2)c2oc3ccccc3c2n1	1533	19*	-9	0	.	.
CSc1cccc(NC(=O)CN(Cc2ccc(Cl)cc2)S(C)(=O)=O)c1	1463	1	8	5	.	.
CSc1cccc(NC(=O)CN2C(=O)c3ccccc3S2(=O)=O)c1	1521	0	21	22*	.	.
N#CC1=C(S)N(c2ccccc2)C(c2ccc(-c3cccc(Cl)c3)o2)NC1=O (configuration not stated)	1822	6	4	10	2388*	1991
CCOC(=O)Nc1cccc(NC(=O)c2ccccc2F)c1	1470	9	3	9	2378*	1632
Cc1ccc(S(=O)(=O)NCc2ccc3c(c2)cc(C)n3C)cc1	2007*	8	2	6	.	.
CCc1c(C)nc2c(Br)cccc2c1SCCC#N	1953	11	12	19	2367*	2026
O=C(Nc1cnccn1)c1cccc(C(F)(F)F)c1	2375*	0	2	65*	.	.
Cn1ccnc1C1CCCCN1Cc1nc(-c2ccc3c(c2)OCO3)no1 (configuration not stated)	1447	38*	-3	-7	3563*	1488
O=C(Nc1ccc(F)cc1F)c1csc(-c2cccs2)n1	2010*	5	6	10	1858	1765
COc1ccc(Cn2c(C)c(C)c(C#N)c2NC(=O)Nc2ccc(Cl)cc2)cc1	1687	2	-2	10	.	.
O=C1CCCN1CCCNC(=S)Nc1ccc(F)cc1	1370	-5	-2	0	1772	1493
Cc1cc(C)c(C)c(S(=O)(=O)Nc2ccc(OCC(=O)O)cc2)c1C	1295	-2	1	-6	.	.
COc1ccc(S(=O)(=O)N2CCN(C3Cc4ccccc4C3)CC2)cc1	1352	-6	6	-1	1748	2079*
O=C(c1ccc(Cl)cc1)c1cnc(-c2ccc(Cl)cc2)s1	1525	8	7	-3	.	.
C=CCn1c(Cc2cccs2)nnc1SCC(=O)c1ccc(F)cc1	1726	21*	3	6	.	.
O=C(Nc1nc(-c2cccs2)cs1)c1cccc(S(=O)(=O)N2CCCCCC2)c1	2098*	3	-1	2	.	.
CC(=O)Oc1ccc2oc(=O)c3c(c2c1)CCCN3C(=O)CN1CCOCC1	1752	10	0	-5	2015	1623
Cc1cc(C)cc(C(=O)Nc2ccc(NC(=O)Cc3ccccc3)cc2)c1	1626	1	-1	-9	1574	1422
Cn1c(SCc2cccc(Cl)c2)nc(C(F)(F)F)cc1=O	1608	4	11	4	.	.
C#CCn1c(=NC(=O)c2ccc(Cl)s2)sc2cccc(OC)c21	1639	10	30*	6	.	.
COc1cccc(-c2csc(N3CCN(C(=S)Nc4ccccc4Cl)CC3)n2)c1	1818	0	4	3	.	.
Cc1cc(C)n(-c2nc(SCC(=O)Nc3nccs3)c3c4c(sc3n2)COC(C)(C)C4)n1	1687	19*	5	5	.	.
SMILES	SRC2 TRFRET art	PPARg SRC-1 ag	PPARg SRC3 recr	PPARg SRC-2 ag	SRC1 TRFRET art	SRC3 TRFRET art
CCOC(=O)N1CCC(NC2CCCCCCC2)CC1	1575	-5	-10	4	.	.
Cc1ccc(-c2csc(N/N=C/c3ccco3)n2)cc1	1751	-5	9	3	.	.
Clc1ncc(CN2CCN(Cc3ccccc3)CC2)s1	1746	1	-5	-10	.	.
CN(C)S(=O)(=O)c1cccc(NC(=O)CN2C(=O)C3C4C=CC(C4)C3C2=O)c1 (configuration not stated)	1576	3	3	-2	1999	1491
Cc1cc2nc(-c3ccc(SCC(=O)N4CCc5ccccc54)nc3)[nH]c2cc1C	2115*	0	8	-1	.	.
COc1cc(NC(=O)c2ccc(Cl)cc2Cl)ccc1-c1cc2ccccc2oc1=O	2335*	13	18	17	.	.
CCc1ccc2c(c1)cc(CN(C(=S)Nc1ccc(Cl)cc1)C1CC1)c1nnnn12	1566	48*	1	-4	.	.
O=C(CSc1nnc(C2CC2)n1-c1ccccc1)NCCc1ccc(F)cc1	2046*	0	12	23*	.	.
CSc1ncccc1C(=O)OCC(=O)c1ccccc1Br	1616	-5	-2	0	1823	1555
Cc1noc2ncnc(Oc3ccc(Cl)cc3Cl)c12	1554	8	5	-2	1723	1603
Cc1cc(Cl)ccc1OCC(=O)NCCCN1CCOCC1	1601	1	-20	-7	.	.
Cc1ccccc1CC1(CO)CCCN(C(=O)CCC(=O)c2ccccc2)C1 (configuration not stated)	1534	22*	-1	0	2022	1671
COc1ccc(Br)cc1C(=O)N/N=C/c1ccc([N+](=O)[O-])cc1	1717	30*	0	5	2467*	1795
Cc1ccc(S(=O)(=O)Nc2ccc(-c3csc(-c4ccccc4)n3)cc2)cc1	1791	12	6	6	2042	2149*
CCOC(=O)C1CCN(CCC(=O)Nc2ccc(C)c(C)c2)CC1	1537	22*	3	-3	2091	1352
COc1ccccc1N(CC(O)COc1ccccc1C)S(=O)(=O)c1ccccc1 (configuration not stated)	1749	4	3	6	2091	1545
O=C(c1ccc(Cn2c(=S)[nH]c3cc4c(cc3c2=O)OCO4)cc1)N1CCN(c2ccccc2)CC1	1767	18	2	-1	2110	1780
COc1cc(-c2nc(-c3ccc(Br)o3)no2)cc(OC)c1OC	1695	10	-6	13	.	.
CC(C)CCNC(=O)CCCn1c(=O)[nH]c2ccc(Br)cc2c1=O	1635	1	10	8	.	.
O=C(Nc1cccnc1)c1cc(-c2ccc3c(c2)OCO3)on1	1992*	12	19	20	.	.
CN1CCN(CCCc2c3c(cc4c2CCC4)CCC3)CC1	1509	7	-8	-5	1975	1441
Cc1ccccc1OCC(=O)Nc1sc(C(=O)Nc2cccc(C)c2C)c(C)c1C#N	1740	24*	5	5	.	.
CSc1ccc(/C=C/C(=O)c2ccc(NC(=O)C(C)C)cc2)cc1	1546	-5	0	8	.	.
